Sampled rows, rich in hits. Any-hit rate of the full collection: about 2.3%.
MmCpn inh: inhibitors of Methanococcus maripaludis chaperonin TRiC (MmCpn) | hit rate 0.031% among 330,000 | purified Mm-Cpn ATPase, ADP Transcreener TR-FRET | Potency, µM (doses to about 76.9 µM), without a hit: at the highest dose activity, negative = inhibition, actives largely listed as inhibitors; further: potency means the concentration at half of the fitted maximal effect; on the % scale 0 is the no-effect control and ±100 the full control effect; nearly all actives have a fitted effect of over 80% in size
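Inhibition of chaperonin ATP hydrolysis is measured as reduced ADP production, detected by competitive TR-FRET in which signal falls with ADP. Final enzyme 25 nM and ATP 10 uM, reacted 30 min at 37°C.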
CCT chaperon mod: cytosolic chaperonin activity modulation | AID 651819 | purified chaperonin ATPase assay, HTRF ADP detection, 30 min | hit rate 0.3% among 360,000 | activity change, % (concentration not given with the values), hits read low; in the data active means activity change below about -30%; further: on the % scale 0 is the no-effect control and ±100 the full control effect
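ATPase activity: ADP formed was measured by HTRF Transcreener (665/615 nm ratio) after 30 min at 37 deg C with 10 uM ATP. Compounds screened at one 76 uM concentration against 40 or 20 nM TRiC in Tris pH 7.4/KCl/MgCl2/DTT buffer.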
TDP-43 yeast inh: inhibitors of TDP-43 toxicity in yeast; TDP-43 expressing yeast growth rescue, BacTiter-Glo, 24 h; Potency, µM (top dose mostly 46.1 µM), for the others: at the top dose growth rescue (activation), actives largely listed as activators; hit rate 1.8% among 410,000; AID 652104; further: potency means the concentration at half of the fitted maximal effect; % of control where 0% means no effect; nearly all actives have a fitted effect of over 50% in size
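In this qHTS, compounds that restore growth of yeast expressing TDP-43 appear as activators. Cells (OD600=0.02, galactose medium, raffinose-pregrown) are incubated with compound 24 hr at 30 deg C and growth is quantified by BacTiter-Glo.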
FUS yeast rescue: suppressors of FUS proteinopathy in yeast; S. cerevisiae FUS-expressing, growth rescue, OD600, 24 h; Potency, µM (doses to about 76.6 µM), actives largely listed as activators; hit rate 0.24% among 390,000; AID 1347120;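 further: potency means the concentration at half of the fitted maximal effect; plate controls were DMSO vehicle for no effect and reference control for full effect; nearly all actives have a fitted effect of over 55% in size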
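Absorbance at 600 nm, taken 24hr after compound addition, measured rescue of FUS-yeast growth at 30C. Induction used 2% galactose with seeding at OD 0.005. Controls: CP55940 from 92uM final, DMSO only.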
Abeta rescue: compounds reversing amyloid beta toxicity in yeast; yeast expressing A-beta42, growth rescue, OD600, 48 h; response scale: 0% DMSO, 100% iron-clioquinol control; Potency, µM (titrated, usually from 46.1 µM), actives largely listed as activators; hit rate 0.063% among 410,000; AID 1347071; further: potency means the concentration at half of the fitted maximal effect; nearly all actives have a fitted effect of over 55% in size
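Growth rescue measured by 600 nm absorbance after 48 h yeast culture at 30 C with compound. Values normalized between DMSO and an equimolar ferric chloride plus clioquinol control.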
aSyn yeast inh: alpha-synuclein toxicity inhibition in yeast; Yeast expressing alpha-synuclein, growth rescue, BacTiter-Glo, 24 h; Potency, µM (series often up to 46.1 µM), for inactives: at the top dose growth rescue (activation), actives largely listed as activators; hit rate 0.14% among 370,000; AID 652106; further: potency means the concentration at half of the fitted maximal effect; % of control where 0% means no effect; nearly all actives have a fitted effect of over 65% in size
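Screening used galactose-induced yeast with toxic alpha-synuclein levels, exposed to compound for 24 hr at 30 deg C. Cell growth, read with BacTiter-Glo luminescence, gave the measured signal.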
* marks the source's active call; other numbers are inactive results; i = inactive; ? = inconclusive; · = no result given. Unless noted, the call rests on the fitted dose curve; in most records, active means well fitted curve in the direction sought with a large enough effect; inconclusive means small, poorly fitted or top-dose-only effect, or another doubt; inactive means no such curve, though single readings can be large; an effect the other way counts as inactive or inconclusive.

SMILES	MmCpn inh	CCT chaperon mod	TDP-43 yeast inh	FUS yeast rescue	Abeta rescue	aSyn yeast inh
Cc1ccc(C)c(NC(=O)C(OC(=O)c2cnc(C)cn2)c2ccccc2)c1 (stereo not given)	0.7%	-2.7	22.8%	i	i	4.1%
O=C(CCl)N1c2ccccc2OCC1c1ccccc1 (stereo not given)	-0.2%	-3.1	30.2%	i	i	10.9%
COCCNc1nc(-c2ccc(Cl)cc2C)c2sccc2n1	·	-0.3	22.4µM*	i	i	10.3%
COc1cc(NC(=O)COCc2cc(-c3ccc(F)cc3)on2)cc(OC)c1OC	·	·	?	i	i	·
O=S(=O)(NCCc1csc(-c2cccnc2)n1)c1cccc(F)c1	0.6%	-1.1	0.0%	i	?	-12.1%
Cc1cc(C(=O)Nc2cccc3c2O[C@@H](CN(C)S(C)(=O)=O)[C@H](C)CN([C@@H](C)CO)C3=O)n(C)n1	-0.7%	-32.0*	-6.8%	i	i	-3.0%
O=[N+]([O-])c1ccc(Nc2cccc(F)c2)nc1	1.5%	-2.6	12.6µM*	i	i	1.2%
CCc1ccc(NC(=O)c2nc(SCc3ccccc3F)ncc2Cl)cc1	·	·	·	·	·	1.8%
COc1ccc(C)cc1S(=O)(=O)NCc1cccs1	0.4%	-0.5	-15.9%	i	i	7.9%
COC(=O)CC[C@@H](/C=C/C(=O)OC(C)(C)C)Sc1ccc(C(C)(C)C)cc1	·	·	·	i	·	·
O=c1c(Cl)cc(Cl)nn1-c1ccccc1	-0.9%	1.6	25.1µM*	·	i	-1.3%
Cc1cccc(C(=O)Nc2nnc(S(=O)(=O)N(C)c3ccccc3C)s2)c1	·	·	9.0%	i	i	·
O=C(Nc1cccnc1)c1ccc([N+](=O)[O-])s1	-11.8%	0.3	12.6µM*	i	i	-6.0%
Cc1cc(C(=O)Nc2c(F)cc(F)cc2Br)cs1	-1.3%	0.6	12.6µM*	i	i	13.6%
COP(=O)(O)CCOCCC(CC(C)C)NC(=O)OCc1ccccc1 (stereo not given)	·	·	·	i	·	·
O=C(/C=C/c1ccco1)Oc1cc(Br)cc(/C=N/NC(=O)c2ccccc2O)c1	-11.3%	-1.4	7.0%	i	i	22.4µM*
Cc1cc(=O)oc2cc(OCCc3ccccc3)ccc12	0.8%	1.0	12.6µM*	i	i	2.4%
O=C(Cn1c(-c2cncs2)nc2ccccc21)NC1CCCCC1	·	·	·	i	·	·
O=C(CSc1nc2ccccc2s1)CSc1nc2ccccc2s1	-7.9%	-1.5	-13.8%	i	i	-5.5%
O=C1NCCc2c1[nH]c1c(Cl)ccc(Cl)c21	-3.1%	2.3	10µM*	i	i	14.0%
c1ccc(C2Nc3ccccc3C3OCCCC23)cc1 (stereo not given)	-0.4%	1.7	11.2µM*	i	i	-34.0%
N#Cc1ccncc1Sc1ccc(Cl)cc1	-0.1%	-1.5	17.8µM*	i	i	22.1%

Screening data (PubChem)
